# Source: PubChem BioAssay
# Activity calls are given as the source filed them.
# Columns and labels:
# Albumin (Bos taurus) = Albumin (Bos taurus) (UniProt P02769); test: bovine serum albumin binders on microarray, profiling panel, artefact control for SMM control protein annotation, biochemical, small-molecule microarray, Alexa647 label, 635/667 nm fluorescence (AID 1118); conditions: BSA-A647 binding, fluorescence 635 nm, higher = more signal;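 also: score merges 667 nm emission intensity and signal-to-noise per printed compound spot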
# [1] = small-molecule microarray binders of probe aXIP, primary screen, biochemical, NeuroSMM set, 635/667 nm fluorescence (AID 1119); conditions: higher = more signal, called active from +8 up or from −8 down;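 also: probe is the protein aXip251-270 applied at 1 µg/mL to compound-printed slides; binding of probe to printed compounds measured as 667 nm fluorescence plus signal to noise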
# [2] = small-molecule binders of probe aNOTCH3, primary screen, biochemical, small-molecule microarray, 635/667 nm fluorescence (AID 1120); conditions: higher = more signal;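 also: probe is a biotin-tagged antibody raised against NOTCH3 rather than NOTCH3 protein; score merges spot fluorescence near 667 nm with spot signal to noise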
# [3] = small-molecule binders of probe aNOTCH2, primary screen, biochemical, small-molecule microarray, 635/667 nm fluorescence (AID 1121); conditions: higher = more signal;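 also: score merges feature fluorescence read at 667 nm with its signal to noise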
# [4] = biological target: Carbonic anhydrase 2 (Homo sapiens) (UniProt P00918); test: CAII small-molecule binders, profiling panel, biochemical, small-molecule microarray, Alexa647-labelled CAII (AID 1122); conditions: CAII-A647 binding fluorescence, higher = more signal
# [5] = COS7 lysate on small-molecule microarray, probe aHis, 635 nm (AID 1123); conditions: COS7 cell lysate, fluorescence, higher = more signal;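 also: z-score combines 667nm fluorescence intensity with signal-to-noise per printed compound spot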
# [6] = compound binding in COS7 lysate, probe aLAP1, primary screen, cell lysate, small-molecule microarray (AID 1124); conditions: probe aLAP1, fluorescence, higher = more signal;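 also: lysate comes from COS7 cells expressing LAP1 and is applied at 0.3 µg/mL; score merges spot fluorescence near 667 nm with signal-to-noise over triplicate slides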
# Sam68 (KHDRBS1) = test: Sam68 small-molecule binders, primary screen, biochemical, small-molecule microarray, 635 nm fluorescence (AID 1125); conditions: small-molecule microarray binding, higher = more signal;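 also: score merges 667 nm channel intensity with signal to noise over triplicate slides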
# [7] = tested on: Chordin-like protein 2 (CHRDL2); test: CHRDL2 small-molecule binders, primary screen, biochemical, small-molecule microarray, 635 nm fluorescence (AID 1126); conditions: small-molecule microarray binding, fluorescence 635 nm; higher = more signal;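 also: printed compound slides probed with Chrdl2 protein at 4 µg/mL for 1 h at 4 C; score merges 667 nm emission intensity with signal to noise over three replicate slides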
# [8] = biological target: Concanavalin-A (Canavalia ensiformis) (UniProt P02866); test: ConA small-molecule binders, primary screen, artefact control for SMM control protein annotation, biochemical, small-molecule microarray, Alexa647 label, 635 nm (AID 1127); conditions: ConA-A647 binding fluorescence, higher = more signal;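 also: z combines 667 nm emission intensity with signal-to-noise across three replicate slides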
# [9] = anti-His antibody binders, primary screen, artefact control for SMM control protein annotation, biochemical, small-molecule microarray, 635 nm fluorescence (AID 1128); conditions: anti-His Alexa647 antibody binding, higher = more signal;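 also: score merges feature fluorescence with signal-to-noise for each printed compound spot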
# [10] = tested on: Human papillomavirus type 1a E7 protein (residues 1-88); test: HPV1a E7 small-molecule binders, primary screen, biochemical, small-molecule microarray, residues 1-88, 635 nm (AID 1129); conditions: small-molecule microarray binding, fluorescence 635 nm; higher = more signal
# [11] = biological target: Focal adhesion kinase 1 (Homo sapiens) (UniProt Q05397); test: small-molecule microarray binders of FAK, primary screen, biochemical, 635/667 nm fluorescence, BSA, DTT (AID 1130); conditions: PTK2 binding, 635 nm fluorescence, higher = more signal;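 also: composite of spot emission at 667 nm and signal to noise over triplicate slides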
# [12] = tested on: Fibrinogen (Alexa647-labelled); test: fibrinogen binders on compound microarrays, profiling panel, artefact control for SMM control-protein annotation, biochemical, small-molecule microarray, 635/667 nm fluorescence (AID 1131); conditions: fibrinogen-A647 binding fluorescence, higher = more signal;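 also: z-score merges 667 nm fluorescence with per-spot signal-to-noise over triplicate slides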
# [13] = biological target: Follistatin (Homo sapiens) (UniProt P19883); test: follistatin binders on small-molecule microarrays, primary screen, biochemical, small-molecule microarray, 635/667 nm fluorescence (AID 1132); conditions: FST binding, 635 nm fluorescence, higher = more signal
# [14] = biological target: Fibroblast growth factor 2 (Homo sapiens) (UniProt P09038); test: FGF2 binders on small-molecule microarrays, primary screen, biochemical, small-molecule microarray, 635/667 nm fluorescence (AID 1133); conditions: small-molecule microarray binding, FGF2, fluorescence 635/667; higher = more signal
# [15] = mitochondrial membrane potential change in A549 cells, profiling panel, cell-based, JC-1 fluorescence, basal, 24 h, 100 nL (AID 1138); conditions: higher = more signal;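 also: A549 lung adenocarcinoma cells under basal conditions with no added stimulus; test concentration not given here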
# Lefty1 = Lefty1 binders on small-molecule microarrays, primary screen, biochemical, small-molecule microarray, 635/667 nm fluorescence (AID 1139); conditions: small-molecule microarray binding, fluorescence 635/667; higher = more signal
# [16] = tested on: wheat germ agglutinin (Triticum aestivum), Alexa647-labelled; test: wheat germ agglutinin binders on compound microarrays, profiling panel, artefact control for SMM control-protein annotation, biochemical, small-molecule microarray, 635/667 nm fluorescence (AID 1140); conditions: WGA-A647 binding, 635 nm fluorescence, higher = more signal;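 also: score merges 667 nm feature emission with signal to noise over triplicate slides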
# [17] = biological target: Luciferin 4-monooxygenase (Photinus pyralis) (UniProt P08659); test: firefly luciferase enzyme inhibitors, primary screen, biochemical, luminescence, purified enzyme, 2006 set (AID 1141); conditions: SteadyGlo luminescence, 30 min, higher = more signal, called active from +8 up or from −8 down;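 also: cell-free assay with purified firefly luciferase at 100 ng per well in PBS; test concentration not given here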
# Sequence of Luciferin 4-monooxygenase (Photinus pyralis) (P08659 whole entry, looked up): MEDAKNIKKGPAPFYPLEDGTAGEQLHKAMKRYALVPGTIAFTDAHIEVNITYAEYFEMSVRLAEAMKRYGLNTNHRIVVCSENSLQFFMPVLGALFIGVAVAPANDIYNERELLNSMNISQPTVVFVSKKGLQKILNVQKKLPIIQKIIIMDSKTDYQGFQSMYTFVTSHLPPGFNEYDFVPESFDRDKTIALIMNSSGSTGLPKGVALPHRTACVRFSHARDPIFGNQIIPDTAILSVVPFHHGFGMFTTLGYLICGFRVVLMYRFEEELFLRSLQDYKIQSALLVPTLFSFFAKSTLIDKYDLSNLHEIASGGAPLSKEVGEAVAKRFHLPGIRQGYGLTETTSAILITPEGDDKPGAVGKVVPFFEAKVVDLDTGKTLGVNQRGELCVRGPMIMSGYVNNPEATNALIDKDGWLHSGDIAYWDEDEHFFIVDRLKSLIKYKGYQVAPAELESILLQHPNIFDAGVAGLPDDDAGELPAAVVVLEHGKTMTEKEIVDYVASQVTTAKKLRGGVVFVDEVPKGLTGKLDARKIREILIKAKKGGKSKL
# Sequence of Albumin (Bos taurus) (P02769 whole entry, looked up): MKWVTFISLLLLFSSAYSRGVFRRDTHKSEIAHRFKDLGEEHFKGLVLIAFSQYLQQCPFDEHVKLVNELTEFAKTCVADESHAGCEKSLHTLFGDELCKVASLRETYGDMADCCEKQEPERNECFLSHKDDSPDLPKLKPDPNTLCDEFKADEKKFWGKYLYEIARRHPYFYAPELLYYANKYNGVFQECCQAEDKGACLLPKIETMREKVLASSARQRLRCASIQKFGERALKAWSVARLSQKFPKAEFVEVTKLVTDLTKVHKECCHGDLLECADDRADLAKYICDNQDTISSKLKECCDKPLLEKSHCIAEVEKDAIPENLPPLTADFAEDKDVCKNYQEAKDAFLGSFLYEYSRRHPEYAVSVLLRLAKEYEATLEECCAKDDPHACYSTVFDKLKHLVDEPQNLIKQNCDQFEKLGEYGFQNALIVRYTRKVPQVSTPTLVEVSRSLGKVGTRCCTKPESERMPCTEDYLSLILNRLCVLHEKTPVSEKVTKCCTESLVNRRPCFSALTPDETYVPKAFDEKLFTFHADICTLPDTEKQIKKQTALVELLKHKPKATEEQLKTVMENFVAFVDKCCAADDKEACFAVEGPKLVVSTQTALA
# Sequence of Focal adhesion kinase 1 (Homo sapiens) (Q05397 whole entry, looked up): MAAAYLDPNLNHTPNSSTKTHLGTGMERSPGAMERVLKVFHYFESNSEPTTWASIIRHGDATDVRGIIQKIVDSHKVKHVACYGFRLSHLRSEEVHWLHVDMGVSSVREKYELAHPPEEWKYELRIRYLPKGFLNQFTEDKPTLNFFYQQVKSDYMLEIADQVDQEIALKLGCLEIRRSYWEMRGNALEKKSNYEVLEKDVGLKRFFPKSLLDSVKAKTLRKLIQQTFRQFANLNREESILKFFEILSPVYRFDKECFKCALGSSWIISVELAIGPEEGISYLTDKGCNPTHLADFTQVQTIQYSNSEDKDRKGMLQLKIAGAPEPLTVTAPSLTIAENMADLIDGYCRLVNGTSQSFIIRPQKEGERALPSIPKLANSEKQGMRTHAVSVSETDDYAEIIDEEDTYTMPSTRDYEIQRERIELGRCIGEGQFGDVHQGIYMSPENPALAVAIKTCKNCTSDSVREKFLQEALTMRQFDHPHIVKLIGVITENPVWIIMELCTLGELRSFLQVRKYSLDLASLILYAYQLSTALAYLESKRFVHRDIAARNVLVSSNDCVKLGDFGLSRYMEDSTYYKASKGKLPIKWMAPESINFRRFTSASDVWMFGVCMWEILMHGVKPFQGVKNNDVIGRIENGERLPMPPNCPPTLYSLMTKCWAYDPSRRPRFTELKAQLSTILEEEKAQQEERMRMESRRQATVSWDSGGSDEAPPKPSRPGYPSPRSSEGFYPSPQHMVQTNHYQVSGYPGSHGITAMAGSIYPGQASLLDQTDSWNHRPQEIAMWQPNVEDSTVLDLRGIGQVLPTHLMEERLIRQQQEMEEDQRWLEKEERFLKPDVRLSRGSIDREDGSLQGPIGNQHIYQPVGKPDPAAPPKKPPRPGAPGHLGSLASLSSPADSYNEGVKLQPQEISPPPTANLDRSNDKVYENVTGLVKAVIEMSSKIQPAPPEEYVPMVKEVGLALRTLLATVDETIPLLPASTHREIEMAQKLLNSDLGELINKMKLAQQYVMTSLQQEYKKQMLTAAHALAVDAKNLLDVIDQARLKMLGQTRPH
# Sequence of Concanavalin-A (Canavalia ensiformis) (P02866 whole entry, looked up): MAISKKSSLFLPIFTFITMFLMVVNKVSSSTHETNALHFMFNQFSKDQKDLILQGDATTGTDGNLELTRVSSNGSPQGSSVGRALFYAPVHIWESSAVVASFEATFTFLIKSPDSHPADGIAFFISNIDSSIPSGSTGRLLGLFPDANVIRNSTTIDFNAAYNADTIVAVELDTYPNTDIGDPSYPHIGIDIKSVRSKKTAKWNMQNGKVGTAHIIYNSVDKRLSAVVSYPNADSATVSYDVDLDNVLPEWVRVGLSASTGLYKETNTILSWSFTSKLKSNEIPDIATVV
# Sequence of Follistatin (Homo sapiens) (P19883 whole entry, looked up): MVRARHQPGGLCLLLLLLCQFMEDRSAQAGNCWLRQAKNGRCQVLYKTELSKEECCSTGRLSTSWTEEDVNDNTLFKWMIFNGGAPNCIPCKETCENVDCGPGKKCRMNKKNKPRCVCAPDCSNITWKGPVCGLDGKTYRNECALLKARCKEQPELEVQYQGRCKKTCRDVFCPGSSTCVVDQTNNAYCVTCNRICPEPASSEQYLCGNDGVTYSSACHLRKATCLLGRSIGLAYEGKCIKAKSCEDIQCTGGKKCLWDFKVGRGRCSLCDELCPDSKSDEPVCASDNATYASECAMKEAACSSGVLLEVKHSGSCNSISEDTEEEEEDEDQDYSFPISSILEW
# Sequence of Fibroblast growth factor 2 (Homo sapiens) (P09038 whole entry, looked up): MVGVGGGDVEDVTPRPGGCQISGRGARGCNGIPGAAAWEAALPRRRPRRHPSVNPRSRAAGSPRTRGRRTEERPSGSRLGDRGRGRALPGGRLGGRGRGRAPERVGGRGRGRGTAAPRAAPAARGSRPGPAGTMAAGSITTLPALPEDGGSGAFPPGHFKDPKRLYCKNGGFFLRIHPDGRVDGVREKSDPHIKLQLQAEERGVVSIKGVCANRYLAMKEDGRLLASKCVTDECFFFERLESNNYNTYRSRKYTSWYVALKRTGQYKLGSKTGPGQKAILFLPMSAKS
Structure (SMILES),composite z-score (Albumin (Bos taurus)),composite Z-score [1],composite z-score [2],composite z-score [3],composite z-score [4],composite z-score [5],composite z-score [6],composite z-score (Sam68 (KHDRBS1)),composite z-score [7],composite z-score [8],composite z-score [9],composite z-score [10],composite z-score [11],composite z-score [12],composite z-score [13],composite z-score [14],z-score [15],composite z-score (Lefty1),composite z-score [16],z-score [17]
COc1ccccc1CN1C(=O)c2ccccc2[C@@H](C(=O)NC2CC2)[C@@H]1c1ccc(CO)cc1,-1.07,0.0824 (inactive),0.0522,-0.0449,0.602,1.05,0.849,1.31,0.837,1.14,2.77,1.23,0.344,0.725,1.42,1.66,1.76,1.5,0.85,-0.659 (inactive)
CN(C)CCCC[C@@H]1NC(=O)[C@@H]2C[C@H](C(=O)NCCCCCCN)[C@H](c3cccc(OCCO)c3)N2C1=O,0.839,0.938 (inactive),1.07,0.308,0.632,3.25,0.495,1.3,0.299,1.13,3.34,1.2,1.48,0.936,0.861,0.357,-0.9,0.409,1.49,0.132 (inactive)
COc1ccc([Si](C)(C)[C@@H]2[C@@H](CCO)O[C@]3(C(=O)N(Cc4ccc(N(C=O)c5ccccc5)cc4)c4ccccc43)[C@H]2C)cc1,0.842,-0.119 (inactive),0.0842,-0.0621,0.285,0.313,-0.456,0.495,-0.402,0.786,0.297,0.34,0.0744,0.845,0.735,0.526,-0.0272,0.0434,1.06,0.0379 (inactive)
O=C1O[C@H](c2ccccc2)[C@H](c2ccccc2)N2[C@H]1[C@@H](C(=O)N1CCCCCCC1)[C@]1(C(=O)Nc3ccc(C#CCCO)cc31)[C@H]2c1ccccc1OCCO,0.536,10.7 (active),2.31,1.14,1.12,5.54,1.3,1.35,1.7,1.21,3.55,1.36,5.56,1.02,1.58,1.16,0.372,1.93,1.64,-1.35 (inactive)
C=C(C)[C@@H]1CC=C(C(O)C2C=CC3C(=O)N(C)C(=O)C3N2Nc2ccccc2)CC1 (stereo not given in full),0.203,0.0898 (inactive),0.15,-0.0617,0.372,0.491,0.201,0.838,1.38,0.183,-0.243,1.17,0.427,0.262,1.38,1.12,0.54,0.987,1.18,0.485 (inactive)
COc1ccc(C#Cc2ccc3c(c2)[C@]2(C(=O)N3)[C@H](C(=O)NC[C@H](O)c3ccccc3)[C@H]3C(=O)O[C@H](c4ccccc4)[C@H](c4ccccc4)N3[C@@H]2c2ccc(O)cc2)cc1,0.186,0.658 (inactive),0.0585,-0.139,0.566,2.46,0.624,1.29,-0.0259,1.13,2.71,1.23,0.521,0.901,1.08,0.811,-1.57,0.767,0.947,0.656 (inactive)
[N-]=[N+]=NCc1ccccc1[C@@H]1OC(c2ccc(OCCCO)cc2)=N[C@]1(Cc1ccccc1)C(=O)NCC(O)CO (stereo not given in full),1.05,1.57 (inactive),0.271,0.109,0.546,3.09,1.18,1.22,-0.549,0.306,1.9,1.19,0.443,0.958,0.973,1.52,0.529,-1.3,0.718,-0.0075 (inactive)
C=C[C@H](OC)[C@@H](OC(=O)Nc1ccc(OC)cc1)c1ccc(O)c(F)c1,-1.15,0.111 (inactive),-0.333,-0.217,0.562,2.28,0.953,0.96,-1.85,-1.15,2.08,0.424,-0.585,-1.5,-1.07,-1.23,-0.944,-0.288,-1.28,-6.53 (inactive)
O=C1C[C@@](C(=O)NCCN2CCOCC2)(c2ccc([N+](=O)[O-])cc2)[C@@H](c2ccc(CO)cc2I)N1CC12CC3CC(CC(C3)C1)C2,-0.091,0.0692 (inactive),0.0842,-0.037,0.584,1.77,0.811,1.33,0.392,0.987,1.37,1.24,0.656,0.954,1.19,1.22,-0.826,1.08,0.981,-1.51 (inactive)
